# The supplement of paper PMC11417369
# Whole data set: some 25,000 sequences, median “ln(normalized median fluorescence intensity)” near 9.3, cut for the highest 2% near 10. What follows is part of a selection rich in the highest values, with near analogues and random picks from the rest.
# Test system: PF3D7_0420300 AP2 domain 1 (GST-tagged)
# Assay: gcPBM binding intensity (ln(normalized median fluorescence intensity)); higher = stronger DNA binding
# How it was run: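 An Agilent 4 × 180k array carrying primer-extended double-stranded 36-bp intergenic genomic probes and negative controls received GST-tagged P. falciparum DNA-binding domains expressed in E. coli, about 25 μg on average, for 1 h. The binding buffer contained 1× PBS, 1% milk, 0.2 mg/ml BSA, 0.5% salmon testes DNA and 0.03% Triton X-100. Binding intensity is the top Masliner-normalised natural-log median intensity across replicate spots of either probe orientation, read after Alexa488 anti-GST antibody staining and a 488 nm scan.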
row,Sequence,gcPBM binding intensity (ln)
1,AAATAAATAATAAATAAATAAATAAAATACCAAATA [GTGCAC_negctrl_site620],9.6
2,GTGCATATCTGATATACACACAATAAAATAGTATGT [CACACA_site7203],9.33
3,TAAACAGACATATAAACACACATACATACATACATA [CACACA_site7215],9.56
4,TATGATTTTTATATATGTACGTATGGTGTTTTACAA [XGTACX_site6100],9.21
5,ATTCATTCATATGTTACACACACACGCCCACATAAA [CACACA_site7513],10.3
6,AAAAAACAAAAACACACGCACACAAAAAAAAAAAAA [CACACA_site802],9.82
7,TTTTTTTTTACTTGTTGTACTTTTTCAAGGTATTGT [XGTACX_site7778],9.42
8,CTTAAATTTTTAAATACACACATACACCCATACACA [CACACA_site4461],9.64
9,AAAAAAAAAAAATATATATATATATATATATATATA [CACACA_negctrl_site1606],9.3
10,TTTTTTATTTTAATGTATTATTTTTATGTAATATAT [GTGCAC_negctrl_site391],9.23
11,CGTGAATATATGATATGTACTTATAAAAATTTGTGC [XGTACX_site5480],9.26
12,GAGATAAAATAAAACACACACATATATATATAGAAT [CACACA_site2197],10.1
13,TTCATTAAAACGAATACACACATAAATATATAAAAG [CACACA_site4824],9.62
14,AAAATTAAAAATAACACACACATATATATATTTATA [CACACA_site2776],9.84
15,ATTCATATGAAACACACACACACACCCATAAAAAAA [CACACA_site3246],10.1
16,ATAAATGACAAATTAACACACATATATTATAGATAT [CACACA_site7770],9.68
17,TAAATATATATTATATGTACTTATATATATATATAT [XGTACX_site4448],9.13
18,TATATACATAAAATTTGTACATATATATATATATAT [XGTACX_site3214],9.28
19,ATATATATAAAACACACACACACATGTTTTAAAACT [CACACA_site78],10.2

row,Sequence,gcPBM binding intensity (ln)
1,AATATGAACAGACACACACACACAAAAAAAAAAAAA [CACACA_site2012],10
2,TATAATAAATCAAATGCACACACACTAATAAAAAAA [CACACA_site7937],10.1
3,AAGGATCACGCACAAACACACATATTTATATTTATA [CACACA_site6405],9.47
4,GAAATATAATTTATTACACACATTTTAAAAAAATTC [CACACA_site1087],9.26
5,AACACCCACAGACACACACACAAAAATGATTAAAAA [CACACA_site2433],9.83
6,CAAATACATAGACACACACACATATACATATTTATA [CACACA_site7610],10
7,AAAAAAAAAAAAAGTACACACATACCTATAAATATA [CACACA_site6937],9.8
8,ATCTTATATTATCACACACACACGCACAAAACAGAA [CACACA_site1463],10.1
9,AACATACATAAACACACACACACACCCACAGAGACA [CACACA_site4430],10.4
10,TTTATTTAATTCATTGCATGTAATTTTTGTGTCCAC [TGCATGCA_site677],9.21
11,TTAAACTTGAAACACACACACACACCCATATAAAAA [CACACA_site758],10.1
12,AAAAAAAAAACAAATGCATGTAATATAAGAATTACA [TGCATGCA_site908],9.27
13,TAATATATGTATTGCACACCTATAACCATTATTTCT [CACACA_site1498],9.51
14,TAAAAAATATAAACTGCACACACAAAAAAAAAAGAG [CACACA_site8379],10.2
15,TATATAAAAAATTCAATACACACCATATATAAATAT [CACACA_site3987],9.66
16,TGGGAGCACAGACACACACACACACCCATATATATA [CACACA_site335],10.1
17,AACATTTTTAAATATATAAAAATATATATATATATA [XGTACX_negctrl_site551],8.97
18,TTAATTATAATTATATGTACGAACTTTTTTTTTTTT [XGTACX_site6586],9.14
19,AAAAAAAATTTTAATTGTACAAAAAAAAAAAATATA [XGTACX_site2259],8.91

row,Sequence,gcPBM binding intensity (ln)
1,TTAACAAATAGACACACACACACACGCAAAAAAAAA [CACACA_site6387],10.2
2,TATATTGAAAATAAAACATGCAATCACTCATACATA [TGCATGCA_site248],9.36
3,AATACATATAAAAGTACACACACACCCATATATATA [CACACA_site8220],10.2
4,TACAGATAAAAGTACACACACACACCGATATATATA [CACACA_site4675],10.2
5,TATAAACACCCATATAAACACACATACATACATACA [CACACA_site8791],9.58
6,TACAAAAAAAATGTATTTAGGACATATATATGTTTA [XGTACX_negctrl_site455],9.02
7,CATAATAATAGAAACACACACACATAGACATATATA [CACACA_site1308],10.2
8,TTTATTTATTAATACACACACACACGCCCACAAAAT [CACACA_site6253],10.2
9,AGATAAAAAAAGTACACACACACATATATATATATA [CACACA_site3072],9.82
10,AGCATCATTTTACACACATGCAAATGTAAAATAGGA [TGCATGCA_site460],9.43
11,AAAAAAAATAAAAATAGTACTCAAAAAATTATGAAT [XGTACX_site3073],9.19
12,AATAAATATATATACACACCCATATATATATATATA [CACACA_site2595],9.43
13,TTTCGTAAAATGAAATGTACTCAAAAGTAAATATAA [XGTACX_site214],9.03
14,AAATTATAAATAATTTGTACATAAAAATTGGTAAAG [XGTACX_site5197],9.07
15,AACAGATAAAAGGGTACACACATATATACAAGTACA [CACACA_site7959],9.9
16,ATATATGTAATAAATAGTACACACACACATATATAT [XGTACX_site2817],10.3
17,TTTCCCCCATATAATGAACACACACCCTCCTCATAA [CACACA_site8110],9.85
18,GTGTCAAATTTTATAACACACAAAAGGTTATATAAG [CACACA_site7839],9.28
19,TTACCATAAGTATGTGGTACACTTTAAATGAAGATA [XGTACX_site6972],8.88
